Here are results for 8 compounds from PubChem BioAssay (Tox21).

Values joined by “and” are separate entries in the source; they are usually repeats but may differ in a detail not shown here. Equal entries are not always repeated. Records with an inconclusive call do not appear. Active and inactive are the calls of the source. Unless noted, calls follow the shape of the full dose curve.

Assay [1] is described as follows: Nuclear factor erythroid 2-related factor 2/antioxidant responsive element (Nrf2/ARE) small molecule agonists: qHTS cell viability counter screen in human keratinocytes (AID 1919968; active = well fitted curve in the direction sought with a large enough effect in the repeat runs; an effect the other way counts as inactive or inconclusive; also: nearly all actives have a fitted effect of over 55% in size). The gist of the method: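 Cytotoxicity was multiplexed with the Nrf2/ARE luciferase assay in the same wells. Stably transfected HaCaT keratinocytes were treated with test compounds for 23 h at 37 C. Cell viability was then measured by CellTiter-Fluor fluorescence.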
Background: Quantitative high-throughput screening tests each substance at several concentrations.

Assay [2] is described as follows: Nuclear factor erythroid 2-related factor 2/antioxidant responsive element (Nrf2/ARE) small molecule agonists: luciferase reporter gene qHTS assay in human keratinocytes (AID 1919969). Also: nearly all actives have a fitted effect of over 35% in size. Also: potency is read from the fitted curve at half-maximal effect. On the technique in general: A reporter such as luciferase makes a cellular process visible.
Assay [3] concerns the target Gonadotropin-releasing hormone receptor (Homo sapiens) (UniProt P30968). The assay is described as follows: Human gonadotropin-releasing hormone receptor (GnRHR) small molecule agonists, calcium flux assay in GnRHR-HEK293 cells (AID 1920063). Also: nearly all actives have a fitted effect of over 35% in size. The gist of the method:
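Agonist activity was measured as intracellular calcium flux in HEK293 cells engineered to stably express human GnRHR. After dye loading for 1 hour at 37 C, compounds in DMSO were added and fluorescence was followed for 3 minutes.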
(Calcium assays in cells follow changes in intracellular calcium, usually with a dye or a luminescent sensor.)

For assay [4], the target named is KiSS-1 receptor (Homo sapiens) (UniProt Q969F8). Briefly: Human kisspeptin (KISS1R) small molecule agonists, calcium flux assay in KISS1R-HEK293 cells (AID 1920064; active = well fitted curve in the direction sought with a large enough effect in the repeat runs; an effect the other way counts as inactive or inconclusive). The gist of the method: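 Agonist activity is monitored as intracellular calcium rise in engineered HEK293 cells carrying human KISS1R. Cells are dye-loaded for 1 h at 37 C before compound addition, and fluorescence is recorded for 3 min.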
Sequence of KiSS-1 receptor (Homo sapiens) (Q969F8 whole entry, looked up): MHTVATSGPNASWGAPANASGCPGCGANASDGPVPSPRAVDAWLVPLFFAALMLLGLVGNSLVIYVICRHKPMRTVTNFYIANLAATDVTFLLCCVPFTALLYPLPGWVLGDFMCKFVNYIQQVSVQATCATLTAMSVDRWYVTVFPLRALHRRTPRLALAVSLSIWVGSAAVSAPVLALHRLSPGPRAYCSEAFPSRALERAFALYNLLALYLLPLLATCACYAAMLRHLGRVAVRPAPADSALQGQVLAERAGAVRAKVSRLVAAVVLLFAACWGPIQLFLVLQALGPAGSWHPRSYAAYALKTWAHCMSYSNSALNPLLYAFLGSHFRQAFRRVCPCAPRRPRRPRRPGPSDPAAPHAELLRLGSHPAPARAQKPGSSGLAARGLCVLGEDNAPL

Assay [5] is described as follows: G protein-coupled receptor (GPCR) small molecule agonists, calcium flux assay: HEK293 wild type cell line counter screen (AID 1920065). A digest of the protocol:
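Seed cells, incubate 18 h (37 C, 5% CO2); add calcium dye, 1 h at 37 C; pin-transfer compounds, ATP control or DMSO; read fluorescence 480/540 nm each second for 3 min.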

Assay [6] in a line: p53 small molecule agonists, cell-based qHTS assay with human liver microsomes (AID 1963577).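 Also: p53 response element beta-lactamase reporter cells with liver microsomes plus NADPH.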 A digest of the protocol: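 Reporter activation was measured by LiveBLAzer fluorescence intensity in p53RE-bla cells, which had been exposed to compounds for 16 h at 37 C alongside 0.5 mg/mL human liver microsomes and 0.5 mg/mL NADPH (final concentrations).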
A short description of assay [7]: p53 small molecule agonists, cell-based qHTS assay with rat liver microsomes (AID 1963578). The gist of the method: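 Compound in DMSO added to p53RE-bla cells 5 h post-plating; rat microsomes/NADPH 0.5 mg/mL final; 16 h, 37 C; LiveBLAzer 2 h RT.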
Assay [8] in a line: p53 small molecule agonists, cell-based qHTS assay with human liver microsomes: qHTS cell viability counter screen (AID 1963579). Also: nearly all actives have a fitted effect of over 45% in size. The gist of the method: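 HLM-supplemented (0.5 mg/mL final) and NADPH-supplemented (0.5 mg/mL final) p53RE-bla cultures, 4,000 cells per well, were dosed with compounds in DMSO for 16 h at 37 C; luminescent ATP detection (CellTiter-Glo, 30 min, room temperature) quantified surviving cells.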

A short description of assay [9]: p53 small molecule agonists, cell-based qHTS assay with rat liver microsomes: qHTS cell viability counter screen (AID 1963580). Also: nearly all actives have a fitted effect of over 45% in size. The gist of the method:
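Cytotoxicity counter screen: intracellular ATP measured by CellTiter-Glo luminescence in the same wells as the beta-lactamase reporter read, on HCT-116 p53RE-bla cells exposed 16 h at 37 C to compounds with rat liver microsomes and NADPH, each 0.5 mg/mL final.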

Assay [10] can be described thus: p53 small molecule agonists, cell-based qHTS assay: qHTS cell viability counter screen (AID 1963581). Also: nearly all actives have a fitted effect of over 45% in size. A digest of the protocol: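 Viability was counter-screened in parallel with the p53 agonist reporter by measuring intracellular ATP luminescence in the same HCT-116 p53RE-bla wells after 16 h compound treatment at 37 C.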
Assay [11] has as its target 5-hydroxytryptamine receptor 2A (Homo sapiens) (UniProt P28223). Briefly: 5-hydroxytryptamine receptor 2A (HTR2A) small molecule antagonists, cell-based qHTS assay (AID 1963586). Also: nearly all actives have a fitted effect of over 45% in size. The gist of the method: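 CHO cells stably expressing human HTR2A were plated for 18 h at 37 C, then loaded with calcium dye for 1 h. Compounds were preincubated 5 min at room temperature before DOI (4 nM solution) was added. Kinetic fluorescence was read for 3 min.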

Assay [12] shares this target. The assay is described as follows: 5-hydroxytryptamine receptor 2A (HTR2A) small molecule agonists, cell-based qHTS assay (AID 1963587). Also: nearly all actives have a fitted effect of over 30% in size. The gist of the method:
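CHO cells stably expressing human HTR2A, plated 18 h, loaded with calcium dye 1 h at 37 C. Agonist mode: compounds added and intracellular calcium fluorescence recorded kinetically for 2 min at 1 sec intervals.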

The target of assay [13] is Muscarinic acetylcholine receptor M1 (Homo sapiens) (UniProt P11229). Briefly: Cholinergic receptor muscarinic 1 (CHRM1) small molecule antagonists, cell-based qHTS assay (AID 1963588). Also: nearly all actives have a fitted effect of over 40% in size. The gist of the method:
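Compounds were tested at 15 concentrations in three independent runs. Dye-loaded CHRM1-CHO cells were exposed 5 min at room temperature before stimulation by acetylcholine added at 50nM. Intracellular calcium was read kinetically on FDSS for 3 min.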

For assay [14] the target is unchanged. Briefly: Cholinergic receptor muscarinic 1 (CHRM1) small molecule agonists, cell-based qHTS assay (AID 1963589). Also: nearly all actives have a fitted effect of over 35% in size. The gist of the method: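 Cells were plated and incubated 18 h at 37 C/5% CO2, loaded with calcium dye for 1 h at 37 C, then treated with compounds in DMSO. Fluorescence was recorded kinetically at 1 sec intervals.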
Assay [15] in a line: cAMP Responsive Elements (CRE) small molecule agonists, cell-based qHTS assay (AID 1963590). The gist of the method:
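Cells carrying a CRE-driven beta-lactamase reporter (HEK 293T) are seeded, incubated overnight (18 h), and treated with test compounds for 3 h at 37 C; reporter activity is then detected with a FRET substrate after 2 h at room temperature.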

A short description of assay [16]: cAMP Responsive Elements (CRE) small molecule antagonists, cell-based qHTS assay (AID 1963591; active = well fitted inhibition curve with a large enough effect in the signal ratio in the repeat runs, not every such curve was filed as active; the % refers to the signal ratio). A digest of the protocol: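 Cells (CRE-bla HEK 293T, DMEM with 10% dialyzed FBS and 25 mM HEPES) are seeded and incubated 18 h. Compounds are added with NKH477 agonist at 0.25 uM final for 3 h, then FRET substrate for 2 h.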
Assay [17] concerns the target Beta-2 adrenergic receptor (Homo sapiens) (UniProt P07550). Briefly: Adrenergic beta2 receptor (ADRB2) small molecule antagonists, cell-based qHTS assay (AID 1963592). Also: series mostly up to about 92 µM; nearly all actives have a fitted effect of over 50% in size. A digest of the protocol:
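Assay format: CHO-ADRB2 cells, 18-20hr seeding at 37C/5% CO2, then compound plus 1nM isoproterenol agonist mix for 0.5hr RT. Homogeneous time-resolved fluorescence cAMP detection after 1hr, expressed as 665/615 nm ratio.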

Assay [18] addresses D(2) dopamine receptor (Homo sapiens) (UniProt P14416). Briefly: Dopamine D2 receptor (DRD2) small molecule antagonists, cell-based qHTS assay (AID 1963595; active = well fitted inhibition curve with a large enough effect in the signal ratio in the repeat runs, with a control signal flat; the % refers to the signal ratio). A digest of the protocol: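 In this cell-based antagonist screen, compounds act for 10 min at room temperature before a 30 min challenge with 12 nM quinpirole and 200 nM NKH477. cAMP is quantified by HTRF competition in DRD2-HEK293 cells containing 0.1 mM Ro20-1724.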

Assay [19] is described as follows: p53 small molecule agonists, cell-based qHTS assay (AID 1963582; active = well fitted activation curve with a large enough effect in the signal ratio in the repeat runs, not every such curve was filed as active; the % refers to the signal ratio; also: potency is read from the fitted curve at half-maximal effect). The gist of the method:
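Cells carrying a p53-responsive bla reporter are treated with test compounds for 16 h at 37 C; beta-lactamase activity is then detected with LiveBLAzer B/G FRET substrate after 2 h at room temperature.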

For assay [20], the target named is D(2) dopamine receptor (Homo sapiens) (UniProt P14416). The assay is described as follows: Dopamine D2 receptor (DRD2) small molecule agonists, cell-based qHTS assay (AID 1963594). Also: nearly all actives have a fitted effect of over 35% in size. A digest of the protocol: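 HEK293 cells stably expressing human DRD2, pre-treated with PDE inhibitor Ro20-1724 (0.1 mM final) and compound 10 min at room temperature, then stimulated with NKH477 (200nM […]) for 30 min. cAMP read by HTRF (665/620 nm).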
Sequence of D(2) dopamine receptor (Homo sapiens) (P14416 whole entry, looked up): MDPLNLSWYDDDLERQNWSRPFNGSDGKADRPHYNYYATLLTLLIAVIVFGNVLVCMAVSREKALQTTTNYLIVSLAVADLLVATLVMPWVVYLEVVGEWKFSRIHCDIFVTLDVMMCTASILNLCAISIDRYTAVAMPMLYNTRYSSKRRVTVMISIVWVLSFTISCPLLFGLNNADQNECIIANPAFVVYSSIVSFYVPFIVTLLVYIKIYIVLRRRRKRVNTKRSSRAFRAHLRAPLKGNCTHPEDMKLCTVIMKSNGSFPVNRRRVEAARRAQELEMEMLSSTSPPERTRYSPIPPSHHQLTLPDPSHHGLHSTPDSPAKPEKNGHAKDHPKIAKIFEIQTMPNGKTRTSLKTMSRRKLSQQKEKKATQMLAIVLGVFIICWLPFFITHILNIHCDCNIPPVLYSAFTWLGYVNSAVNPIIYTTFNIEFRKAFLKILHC

Sequence of 5-hydroxytryptamine receptor 2A (Homo sapiens) (P28223 whole entry, looked up): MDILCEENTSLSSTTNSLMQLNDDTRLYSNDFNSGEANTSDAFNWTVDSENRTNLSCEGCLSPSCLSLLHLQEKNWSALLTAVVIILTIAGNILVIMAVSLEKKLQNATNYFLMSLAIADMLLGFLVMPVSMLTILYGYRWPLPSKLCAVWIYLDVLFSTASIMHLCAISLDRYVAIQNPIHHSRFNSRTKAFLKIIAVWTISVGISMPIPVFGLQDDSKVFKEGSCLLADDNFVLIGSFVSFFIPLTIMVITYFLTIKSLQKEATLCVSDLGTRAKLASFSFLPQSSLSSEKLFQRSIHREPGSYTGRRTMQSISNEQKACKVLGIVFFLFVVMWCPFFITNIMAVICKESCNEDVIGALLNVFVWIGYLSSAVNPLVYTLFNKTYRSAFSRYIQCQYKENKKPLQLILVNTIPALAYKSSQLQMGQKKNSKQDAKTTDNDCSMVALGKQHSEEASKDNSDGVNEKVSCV
Sequence of Muscarinic acetylcholine receptor M1 (Homo sapiens) (P11229 whole entry, looked up): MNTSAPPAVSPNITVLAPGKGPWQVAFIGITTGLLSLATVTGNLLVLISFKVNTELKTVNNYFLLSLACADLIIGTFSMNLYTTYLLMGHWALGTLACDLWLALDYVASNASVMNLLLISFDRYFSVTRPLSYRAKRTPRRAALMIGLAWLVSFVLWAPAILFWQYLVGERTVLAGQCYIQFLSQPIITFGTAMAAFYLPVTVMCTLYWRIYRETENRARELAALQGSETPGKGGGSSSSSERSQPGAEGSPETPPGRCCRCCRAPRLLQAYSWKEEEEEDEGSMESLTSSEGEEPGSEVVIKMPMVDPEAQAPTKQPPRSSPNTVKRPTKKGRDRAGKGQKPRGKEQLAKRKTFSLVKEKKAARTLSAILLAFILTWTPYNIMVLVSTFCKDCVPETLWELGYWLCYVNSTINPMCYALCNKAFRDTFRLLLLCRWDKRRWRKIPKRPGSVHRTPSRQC
Sequence of Beta-2 adrenergic receptor (Homo sapiens) (P07550 whole entry, looked up): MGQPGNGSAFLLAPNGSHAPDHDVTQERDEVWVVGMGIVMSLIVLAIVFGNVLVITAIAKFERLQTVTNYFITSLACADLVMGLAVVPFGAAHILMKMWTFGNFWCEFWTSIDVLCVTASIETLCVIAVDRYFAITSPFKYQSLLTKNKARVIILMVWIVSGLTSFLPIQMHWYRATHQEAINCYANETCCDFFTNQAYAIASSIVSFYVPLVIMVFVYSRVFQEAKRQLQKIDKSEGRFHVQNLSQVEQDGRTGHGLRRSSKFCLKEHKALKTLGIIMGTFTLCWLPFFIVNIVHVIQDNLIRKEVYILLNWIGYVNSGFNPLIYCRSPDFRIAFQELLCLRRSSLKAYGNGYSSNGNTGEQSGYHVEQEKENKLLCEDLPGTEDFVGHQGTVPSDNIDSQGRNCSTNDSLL
Sequence of Gonadotropin-releasing hormone receptor (Homo sapiens) (P30968 whole entry, looked up): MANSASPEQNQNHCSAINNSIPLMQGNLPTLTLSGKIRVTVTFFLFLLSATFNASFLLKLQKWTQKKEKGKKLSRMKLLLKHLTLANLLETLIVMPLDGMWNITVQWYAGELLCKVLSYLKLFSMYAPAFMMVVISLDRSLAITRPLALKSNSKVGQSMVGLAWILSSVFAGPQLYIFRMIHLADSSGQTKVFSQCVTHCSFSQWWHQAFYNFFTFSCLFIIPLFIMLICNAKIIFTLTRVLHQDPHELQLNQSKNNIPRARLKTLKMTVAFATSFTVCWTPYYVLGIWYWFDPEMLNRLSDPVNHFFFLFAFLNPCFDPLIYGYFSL

Regarding `Cc1cccc(C)c1NC(=O)CN1CCCC1=O`, the Potency entry in [1], in assay [2], in assay [3], in [4], in assay [5] and in assay [6] was “inactive” in each case. For the same compound, the Potency entry in assay [7], in assay [8], in assay [9], in assay [10], in assay [11] and in assay [12] was “inactive” each time. Besides, the Potency entry in assay [13], in [14], in assay [15], in assay [16], in [17] and in assay [18] was “inactive” in each case.

`NC(=O)CN1CCCC1=O`: the Potency entry in assay [1], in [2], in assay [3], in assay [4], in [5] and in assay [6] was “inactive” each time. Moreover, the Potency result in assay [7], in assay [8], in [9], in [10], in assay [19] and in [15] was “inactive” in each case. Also, the Potency result in assay [16], in [17], in [20] and in assay [18] was “inactive” throughout.

`C=CC(N)=O`: the Potency entry in assay [1], in assay [2], in [3], in assay [4], in [5] and in [6] was “inactive” throughout. Moreover, the Potency result in assay [7], in assay [8], in [9], in [10], in assay [19] and in [15] was “inactive” each time. In addition, the Potency result in [16], in assay [17] and in [20] was “inactive” in each case.

With `CCCCC(CC)CO[N+](=O)[O-]` (configuration not stated), the Potency entry in assay [1], in assay [2], in assay [3], in assay [4], in assay [5] and in assay [6] was “inactive” in each case. Also, the Potency entry in assay [7], in [8], in [9], in [10], in [19] and in assay [12] was “inactive” in each case. In addition, the Potency result in assay [13], in [14], in [15], in assay [16], in [17] and in assay [20] was “inactive” throughout. Further, the Potency entry in assay [18] is “inactive”.

`COc1ccc(C(CN(C)C)C2(O)CCCCC2)cc1` (configuration not stated): the Potency result in [1], in assay [2], in assay [3], in assay [4], in assay [5] and in [6] was “inactive” throughout. Besides, the Potency result in assay [7], in assay [8], in assay [9], in [10], in assay [19] and in assay [15] was “inactive” in each case. Also, the Potency entry in assay [16], in assay [17], in assay [20] and in [18] was “inactive” each time.

`C#CCO`: the Potency result in assay [1], in assay [2], in [3], in [4], in [5] and in [6] was “inactive” throughout. For the same compound, the Potency entry in assay [7], in assay [8], in [9], in assay [10], in assay [11] and in assay [12] was “inactive” in each case. For the same compound, the Potency entry in assay [13], in assay [14], in [15], in assay [16], in [17] and in [20] was “inactive” in each case. Further, the Potency result in assay [18] is “inactive”.

Consider `CCCCNC(=O)n1c(NC(=O)OC)nc2ccccc21`, for which the Potency entry in assay [1], in assay [3], in assay [4], in [5], in assay [6] and in assay [7] was “inactive” throughout. Further, the Potency entry in assay [8], in assay [9], in assay [11], in assay [12], in assay [13] and in [14] was “inactive” throughout. Further, the Potency entry in assay [15], in assay [16], in [17], in assay [20] and in assay [18] was “inactive” each time. In addition, the Potency in assay [2] is 54.2 µM (active); in assay [19] it was 10.2 µM (active).

As to `CCOCN(C(=O)CCl)c1c(C)cccc1CC`, the Potency entry in assay [1], in assay [3], in [4], in assay [5], in assay [6] and in assay [7] was “inactive” throughout. Besides, the Potency result in assay [8], in assay [9], in assay [10], in assay [11], in assay [12] and in [14] was “inactive” in each case. Further, the Potency result in assay [17] and in assay [18] was “inactive” in each case. Besides, the Potency in [2] is 25.8 µM (active) and 68.6 µM (active).
